This passage reports inhibition results from PubChem BioAssay AID2360 (The Scripps Research Institute Molecular Screening Center, 2010).

The structures appear in SMILES notation. In all, about 1,900 compounds went through this assay and about 85 (4%) were called active.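 Rule for the calls: active = mean PP5 inhibition over triplicate wells above about 9.5% taken from the earlier PP1 screen (limit read from the data); inactive = the rest.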 Only a sample is shown.

For orientation: inhibition means the change of the read-out against control, counted positive when it falls.

Chain of Serine/threonine-protein phosphatase 5 (Homo sapiens) (P53041 whole entry, looked up): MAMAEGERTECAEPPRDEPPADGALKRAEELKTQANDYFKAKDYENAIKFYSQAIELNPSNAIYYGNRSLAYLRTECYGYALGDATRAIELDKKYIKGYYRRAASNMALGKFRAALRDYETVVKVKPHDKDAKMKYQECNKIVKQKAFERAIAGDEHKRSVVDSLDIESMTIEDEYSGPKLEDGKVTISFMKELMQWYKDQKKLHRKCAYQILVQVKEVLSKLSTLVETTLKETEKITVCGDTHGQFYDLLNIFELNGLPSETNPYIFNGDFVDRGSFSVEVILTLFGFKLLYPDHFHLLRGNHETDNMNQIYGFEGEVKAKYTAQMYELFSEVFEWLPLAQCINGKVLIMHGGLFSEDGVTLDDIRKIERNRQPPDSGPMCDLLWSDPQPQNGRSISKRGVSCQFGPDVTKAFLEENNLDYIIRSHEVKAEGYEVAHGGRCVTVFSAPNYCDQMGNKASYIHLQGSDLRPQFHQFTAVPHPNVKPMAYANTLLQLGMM

This test concerns the target Serine/threonine-protein phosphatase 5 (Homo sapiens) (UniProt P53041). As to the kind of experiment: PP5 phosphatase inhibition by PP1 hits, confirmation, counter-screen for PP1 inhibitor project, biochemical, fluorescence, triplicate (AID 2360). As to conditions: purified PP5c, OMFP fluorescence; at 6.7 µM; stronger effect = higher value. On the technique in general: A counterscreen serves to expose hits that act by an unwanted route or on another target.
As to `O=C(Nc1ccc(S(=O)(=O)Nc2nccs2)cc1)c1cc(-c2ccncc2)nc2ccccc12`, the inhibition is 0.33% (inactive).

Regarding `Cc1ccc(NS(=O)(=O)c2ccc(N/N=C/c3ccccc3OCC(=O)O)c([N+](=O)[O-])c2)c(C)c1`, the inhibition was 3.83% (inactive).

As to `CCOc1ccc(/C=C/C(=O)OCC(=O)c2ccccc2OC)cc1OC`, the inhibition was -0.62% (inactive). Consider `Cc1ccccc1S(=O)(=O)N1[C@@H](c2cccc(Cl)c2)C(C(=O)O)=CC[C@H]1c1ccc(Cl)cc1`, for which the inhibition was 1.77% (inactive). Consider `O=C1C2N=NN(CC(=O)N3N=C(c4cccc5ccccc45)CC3c3ccccc3)C2C(=O)N1c1ccccc1` (stereo unspecified), for which the inhibition was -0.31% (inactive). Under `O=C(N/N=C/c1cc([N+](=O)[O-])ccc1O)/C(=C\c1cccs1)NC(=O)c1ccccc1` stands -3.51% (inactive).

With `CS(=O)(=O)c1ccc2c(c1)SC1=NC(=O)/C(=C/c3ccco3)C(=N)N12`, the inhibition was -6.01% (inactive). For the compound `CN1CCN(CCCNC(=O)c2ccc(/C=C3\Oc4ccccc4N(Cc4ccc(Cl)cc4)C3=O)cc2)CC1`, the inhibition was 0.17% (inactive).

In the case of `CN(C(=O)CN(CCO)CC(=O)N(C)C(C)(C)Cc1ccccc1)C(C)(C)Cc1ccccc1`, the inhibition was -8.53% (inactive). For the compound `Cc1cc(-c2csc(N)n2)c(C)n1-c1ccccc1`, the inhibition was -5.26% (inactive). Regarding `CCNS(=O)(=O)c1ccc(NC(=O)Nc2cccc(C(F)(F)F)c2)cc1`, the inhibition was 7.24% (inactive). For the compound `Cc1cc(Nc2ccccc2)n(C(=O)c2ccc(N)cc2)n1`, the inhibition is 3.89% (inactive). On to `C=C1c2c(Cl)ccc(O)c2C(O)=C2C(=O)[C@]3(O)C(O)=C(C(N)=O)C(=O)[C@@H](N(C)C)[C@@H]3[C@@H](O)C12` (stereo partly specified), for which the inhibition was 2.9% (inactive). For the compound `C#CCOCCOCCOCCNc1nc(N2CCN(C(=O)CCCCCCCCCCNC(=O)[C@H]([C@@H](C)CC)n3cc(CCCCN=C(N)N)nn3)CC2)nc(N2CCN(C(=O)CCCCCCCCCCNC(=O)[C@H](CO)n3cc(CCCSC)nn3)CC2)n1`, the inhibition is 4.44% (inactive).

In the case of `c1ccc(-c2nccc(-c3ccc(-n4cnc5ccccc54)cc3)n2)nc1`, the inhibition is 3.84% (inactive).

As to `Cc1ccc(C)c(Cn2nnc3c(=O)[nH]c(C(=O)Nc4ccc(F)cc4)nc32)c1`, the inhibition is -0.92% (inactive). For `Cc1cc(N/N=C\c2ccc(Br)cc2)nc(-n2nc(C)cc2C)n1`, the inhibition is -2.43% (inactive).

Consider `COc1ccc(-c2nn(-c3ccccc3)cc2/C=C2/SC(=S)N(CCCC(=O)O)C2=O)c(C)c1`, for which the inhibition is -0.32% (inactive). As to `Oc1c(Cl)cc(Cl)c(Cl)c1Cc1c(O)c(Cl)cc(Cl)c1Cl`, the inhibition is -0.37% (inactive).

On to `CCn1c(SCC(=O)Nc2cc(C)ccc2C)nnc1-c1cnccn1`, for which the inhibition was -3.87% (inactive).

Take `Cc1ccc(S(=O)(=O)N2[C@@H](c3cccc(Cl)c3)C(C(=O)O)=CC[C@H]2c2ccc(Cl)c(Cl)c2)cc1`: the inhibition was 2.51% (inactive). As for `COC(=O)Cc1cc(=O)n(-c2nc3ccccc3s2)[nH]1`, the inhibition is 0.87% (inactive).

Regarding `Cc1ccc(-c2cc(C(=O)N/N=C/C=C/c3ccco3)c3ccccc3n2)cc1C`, the inhibition is 2.19% (inactive). Under `COc1ccccc1NC(=O)CSc1nc2sc3c(c2c(=O)n1-c1ccccc1)CCN(C)C3` stands -2.95% (inactive).

With `CCCCCCCCCCOC(=O)Cn1c(COc2cccc(OC)c2)[n+](C)c2ccccc21`, the inhibition was 3.6% (inactive). As to `C#CCOCCOCCOCCNc1nc(N2CCN(C(=O)CCCCCCCCCCNC(=O)[C@H](CCCCN)n3cc(C)nn3)CC2)nc(N2CCN(C(=O)CCCCCCCCCCNC(=O)[C@H](CO)n3cc(CCCSC)nn3)CC2)n1`, the inhibition is -2.42% (inactive). As for `Oc1ccc(C2Nc3cccc4cccc(c34)N2)cc1`, the inhibition was 8.12% (inactive).

As to `COc1ccc(C2C(C(C)=O)=C(O)C(=O)N2CCc2c[nH]c3ccccc23)cc1` (stereo unspecified), the inhibition is 1.2% (inactive). Under `COCCN(CCOC)S(=O)(=O)c1ccc(C(=O)Nc2nc3c(s2)CCc2ccccc2-3)cc1` stands -4.16% (inactive). Take `Cc1cc(N2C(=O)C(O)=C(C(=O)c3ccc(C)o3)C2c2ccc(OCc3ccccc3)cc2)no1` (stereo unspecified): the inhibition is -0.28% (inactive).

With `Cc1ccc2cc(CCNC(=O)c3c(-c4ccccc4Cl)noc3C)c(=O)[nH]c2c1`, the inhibition is -2.45% (inactive). On to `Cc1ccc(N2C(=O)C3N=NN(CC(=O)N4N=C(c5cccc6ccccc56)CC4c4ccccc4)C3C2=O)cc1` (stereo unspecified), for which the inhibition was -0.1% (inactive). Consider `Cc1ccc(Cn2nnc3c(=O)[nH]c(C4CCN(S(=O)(=O)/C=C/c5ccccc5)CC4)nc32)cc1`, for which the inhibition was 2.46% (inactive). Under `COc1cccc(/C=N/NC(=O)c2[nH]nc3c2CCc2ccccc2-3)c1O` stands -2.54% (inactive); under `O=C1C(=O)N(CC2COc3ccccc3O2)c2ccccc21` (stereo unspecified), -2.89% (inactive). For `C/C(=N\c1nc2ccccc2n1C)c1cc(Cl)ccc1O`, the inhibition was -5.58% (inactive). For `Cc1nc(/N=C(\N)NC(=O)NC2CCCCC2)nc2ccccc12`, the inhibition was -1.97% (inactive). The same measure for `CCCc1ccc(OCC(=O)NNC(=S)NC(=O)c2ccco2)cc1`: -5.19% (inactive); for `N#Cc1c(-c2ccccc2)nc(SCc2cccc(C(F)(F)F)c2)[nH]c1=O`: -1.06% (inactive). The same measure for `CN(C(=O)COC(=O)c1cc(-c2ccco2)nc2ccccc12)C1CCS(=O)(=O)C1` (stereo unspecified): -3.35% (inactive). In the case of `COc1ccc(NC(=O)C2C3CCC(O3)C2C(=O)O)cc1OC` (stereo unspecified), the inhibition was 39.5% (active). Take `COc1ccc(-c2nn(-c3ccccc3)cc2/C=C\C(=O)Nc2ccc(C(=O)O)cc2)cc1`: the inhibition is 5.85% (inactive). The same measure for `Cc1ccc(-c2cc(C(=O)Nc3nn[nH]n3)c3ccccc3n2)c(C)c1`: -5.88% (inactive); for `Cc1ccc(-n2nc3ccc(NC(=O)/C=C/c4ccco4)cc3n2)cc1C`: -6.55% (inactive).

Consider `N=c1n(Cc2ccc(Cl)cc2)c2ccccc2n1CC(O)c1ccco1` (stereo unspecified), for which the inhibition was -3.3% (inactive). For the compound `COc1cc(C2C(C(=O)c3ccc(C)o3)=C(O)C(=O)N2CCc2ccccc2)ccc1O` (stereo unspecified), the inhibition is 1.74% (inactive). For `O=C(Nc1cccc(-c2nc3ccccc3[nH]2)c1)c1ccc(C(=O)Nc2cccc(-c3nc4ccccc4[nH]3)c2)cc1`, the inhibition is -2.5% (inactive). As to `CC1CCCCN1S(=O)(=O)c1ccc(C(=O)Nc2nnc(-c3cccs3)o2)cc1` (stereo unspecified), the inhibition is 1.29% (inactive). Turning to `Cc1cccc(OCC(O)Cn2c(=N)n(CCN3CCOCC3)c3ccccc32)c1` (stereo unspecified), the inhibition is 0.64% (inactive). `Oc1c(C(c2ccccn2)N2CCOCC2)ccc2cccnc12` (stereo unspecified): the inhibition is -0.03% (inactive).

As to `COc1ccccc1/C=N\Nc1cc(C)nc(-n2nc(C)cc2C)n1`, the inhibition is -0.35% (inactive).
